Screen size: about 310,000 compounds; about 14,000 (4.5%) showed an effect of 50% or more. The effect is printed as a negative number. What follows is part of a selection rich in strong results, with near analogues and random picks from the rest.
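Further: peak tail current of the secondary pulse compared with the same well before compound.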

Chain of human ether-à-go-go-related gene (hERG) potassium channel (Q12809 whole entry, looked up): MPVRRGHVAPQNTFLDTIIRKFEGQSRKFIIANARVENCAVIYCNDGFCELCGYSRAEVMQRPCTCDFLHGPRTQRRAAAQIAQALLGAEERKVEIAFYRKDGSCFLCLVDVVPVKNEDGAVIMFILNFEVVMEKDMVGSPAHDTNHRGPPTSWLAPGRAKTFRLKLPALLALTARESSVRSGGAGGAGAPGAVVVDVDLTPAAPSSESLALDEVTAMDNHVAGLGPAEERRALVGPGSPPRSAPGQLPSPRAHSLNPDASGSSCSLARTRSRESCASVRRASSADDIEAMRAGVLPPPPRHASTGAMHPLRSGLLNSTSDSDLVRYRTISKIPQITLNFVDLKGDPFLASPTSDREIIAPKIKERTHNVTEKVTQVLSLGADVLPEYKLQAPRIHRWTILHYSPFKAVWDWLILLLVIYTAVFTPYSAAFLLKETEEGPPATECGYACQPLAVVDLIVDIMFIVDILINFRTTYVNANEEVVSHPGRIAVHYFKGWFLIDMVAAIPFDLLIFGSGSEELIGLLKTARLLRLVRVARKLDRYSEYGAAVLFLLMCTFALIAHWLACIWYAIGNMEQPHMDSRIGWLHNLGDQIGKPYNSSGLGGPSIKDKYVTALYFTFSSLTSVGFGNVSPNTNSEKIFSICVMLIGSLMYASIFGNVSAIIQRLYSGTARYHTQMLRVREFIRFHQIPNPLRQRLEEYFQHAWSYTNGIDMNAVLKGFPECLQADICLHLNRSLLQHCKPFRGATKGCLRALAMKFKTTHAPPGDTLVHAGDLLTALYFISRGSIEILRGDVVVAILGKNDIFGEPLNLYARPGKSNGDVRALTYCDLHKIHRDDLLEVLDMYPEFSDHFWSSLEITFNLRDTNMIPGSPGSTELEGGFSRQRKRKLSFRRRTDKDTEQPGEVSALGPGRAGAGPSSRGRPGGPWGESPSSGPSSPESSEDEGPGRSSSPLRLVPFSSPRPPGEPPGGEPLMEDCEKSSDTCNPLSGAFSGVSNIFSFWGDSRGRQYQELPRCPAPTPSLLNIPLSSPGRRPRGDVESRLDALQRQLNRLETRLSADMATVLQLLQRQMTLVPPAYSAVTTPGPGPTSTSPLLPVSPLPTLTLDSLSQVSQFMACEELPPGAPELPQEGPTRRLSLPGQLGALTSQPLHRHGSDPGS

The experiment has as its target human ether-à-go-go-related gene (hERG) potassium channel (human, UniProt Q12809). Kind of experiment: primary screen, population patch clamp on CHO cells stably expressing hERG; higher = less effect of the substance.
`COc1cccc(CNCCO)c1OCc1ccccc1.Cl`: the “hERG current change (%, negative = inhibition) at 10uM” value is recorded as -1.31%.
With `Cc1cc(OCCN2CCCC2)cc(C(C)C)c1.O=C(O)C(=O)O`, the “hERG current change (%, negative = inhibition) at 10uM” value is -0.795%.
As to `COc1ccc(NC(=O)N2c3ccc(OC)cc3C(C)=CC2(C)C)cc1`, the “hERG current change (%, negative = inhibition) at 10uM” value is listed as 20.1%.
Next, `CCOC(=O)c1cnc2ccc(C(=O)OC)cc2c1NCCCN1CCOCC1`: -60.5%.
`Cc1cccc(CN2CCC(C(=O)Nc3ccc(-n4nc(C)cc4C)cc3)CC2)n1`: the “hERG current change (%, negative = inhibition) at 10uM” value is given as -25.2%.
`O=C(CSC1=Nc2ccccc2C2=NC(CC(=O)NC3CCCCC3)C(=O)N12)NCc1ccco1` (stereo not shown): the “hERG current change (%, negative = inhibition) at 10uM” value is recorded as -29.9%.
For `O=C(O)COc1nsnc1N1CCOCC1`, the “hERG current change (%, negative = inhibition) at 10uM” value is 10.4%.
On to `Cn1c(=O)oc2cc(S(=O)(=O)CCC(=O)N3CCN(c4ccccc4F)CC3)ccc21`, for which the “hERG current change (%, negative = inhibition) at 10uM” value is reported as 1.03%.
As to `Cc1nnc(Sc2cc(C(=O)NCCCN(C)Cc3ccccc3)c3ccccc3n2)s1`, the “hERG current change (%, negative = inhibition) at 10uM” value is reported as -56.2%.
Next, `O=C1CNC(=O)N1`: 13.6%; `O=c1cc(-c2ccc([N+](=O)[O-])cc2)c2cc3c(cc2[nH]1)OCCO3`: -12%; `COc1ccc2nc(Nc3nc4cc5c(cc4s3)OCO5)sc2c1`: 6.67%.
As to `COc1ccc(CCn2c(N)c(C#N)c3nc4ccccc4nc32)cc1OC`, the “hERG current change (%, negative = inhibition) at 10uM” value is on record as 4.14%.
For the compound `CCCN(Cc1nnc(-c2ccccc2Cl)o1)C(=O)c1cc([N+](=O)[O-])cc([N+](=O)[O-])c1`, the “hERG current change (%, negative = inhibition) at 10uM” value is given as -55.1%.
For the compound `CCn1c2ccccc2c2cc(/C=N/n3c(C)nnc3C)ccc21`, the “hERG current change (%, negative = inhibition) at 10uM” value is given as -25%.
`CCCCC(=Nc1ccccc1OC)C1=C(O)CC(c2ccccc2)CC1=O` (stereo not shown): the “hERG current change (%, negative = inhibition) at 10uM” value came out at 3.11%.
Consider `C#Cc1ccc([C@H]2C=C(C(=O)N3CCN(Cc4ccc5c(c4)OCO5)CC3)O[C@@H](OCc3ccc(CO)cc3)C2)cc1`, for which the “hERG current change (%, negative = inhibition) at 10uM” value was -7.23%.
With `COc1cc(/C=N/NC(=O)C(=O)NCC2CCCO2)cc(Cl)c1O` (stereo not shown), the “hERG current change (%, negative = inhibition) at 10uM” value is 31.8%.
`O=C(c1ccco1)N1CCN(Cc2nnc(-c3cccc(Br)c3)o2)CC1`: the “hERG current change (%, negative = inhibition) at 10uM” value was -62.2%.
Next, `O=C(C1CC1)N1CCC(c2nc(-c3ccc(S(=O)(=O)N4CCCC4)cc3)no2)CC1`: -13%.
As for `Cc1cc2cc3c(C)cc(=O)oc3c(C)c2o1`, the “hERG current change (%, negative = inhibition) at 10uM” value is recorded as 19.8%.
Regarding `CCOC(=O)C1CCN(C(=O)CSc2n[nH]c(=O)[nH]c2=O)CC1`, the “hERG current change (%, negative = inhibition) at 10uM” value is on record as 7.16%.
Regarding `CN(CC1CCCN(CCc2ccc(F)cc2)C1)C(=O)CCC(N)=O` (stereo not shown), the “hERG current change (%, negative = inhibition) at 10uM” value was -23.9%.
Take `CCN1/C(=C/C(C)=O)Sc2ccc(OC)cc21`: the “hERG current change (%, negative = inhibition) at 10uM” value is -12.7%.
For `C=CCNC(=O)/C(=C\c1ccc(Br)cc1)NC(=O)c1ccccc1OC`, the “hERG current change (%, negative = inhibition) at 10uM” value is on record as -51.8%.
As for `CCn1c(=N)n(CC(=O)c2cccc(OC)c2)c2ccccc21`, the “hERG current change (%, negative = inhibition) at 10uM” value came to -16.6%.
The value for `Cc1occc1-c1nnc(SCc2cc(=O)n3cc(Br)ccc3n2)n1C` was -47.7%; that for `O=C(c1ccccc1)N1CCC(c2nc(-c3ccc(S(=O)(=O)N4CCOCC4)cc3)no2)CC1` was -60.8%.
As to `CC1(C)Cc2c(sc3nc4n(-c5ccccc5)c(=O)c(CCC(=O)O)nn4c(=O)c23)CO1`, the “hERG current change (%, negative = inhibition) at 10uM” value came to 12.9%.
For the compound `Cc1cc(C)n(/N=C/c2ccccc2)c(=O)c1C#N`, the “hERG current change (%, negative = inhibition) at 10uM” value is 17%.
Turning to `O=C(NCCN1CCOCC1)/C(=C\c1ccc(F)cc1)NC(=O)c1ccccc1`, the “hERG current change (%, negative = inhibition) at 10uM” value is on record as -62.3%.
In the case of `Cc1nn(-c2ccccc2)c(C)c1C(=O)OCC(=O)N1CCN(S(=O)(=O)c2ccccc2)CC1`, the “hERG current change (%, negative = inhibition) at 10uM” value is on record as -11%.
The value for `O=C(NCCc1ccccc1)c1cccc(Br)c1` was 2.53%; that for `CNCCc1ccc(O)c(O)c1.Cl` was 12.7%; that for `CCN(CC1CCCO1)C(=O)c1cc(COc2ccc(OC)cc2Cl)on1` (stereo not shown) was -5.59%.
As for `NC(=O)C1(N2CCCCC2)CCN(C(=O)c2cccn3c(=O)c4cc(Cl)ccc4nc23)CC1`, the “hERG current change (%, negative = inhibition) at 10uM” value is on record as -30.1%.
With `COc1ccccc1CCNC(=O)C1CCC(=O)N(C2CCCCCC2)C1` (stereo not shown), the “hERG current change (%, negative = inhibition) at 10uM” value was found to be -7.62%.
Turning to `CCCn1c(N)c(C(=O)CSc2nnc(Cc3cccs3)n2C2CC2)c(=O)n(C)c1=O`, the “hERG current change (%, negative = inhibition) at 10uM” value is recorded as -0.534%.
The value for `Cc1ccc(C(=O)N/C(=C\c2ccc(F)cc2)C(=O)NCCCn2ccnc2)cc1` was -77.5%.
Regarding `C=CCN(CC=C)S(=O)(=O)c1ccc(NC(=S)NC(=O)/C=C/c2cccc3ccccc23)cc1`, the “hERG current change (%, negative = inhibition) at 10uM” value is 1.52%.
For `C(=N\Nc1nc(N2CCCC2)nc(N2CCCC2)n1)/c1cccnc1`, the “hERG current change (%, negative = inhibition) at 10uM” value came out at 6.33%.
On to `COc1cc(C(=S)N2CCCC2)ccc1O`, for which the “hERG current change (%, negative = inhibition) at 10uM” value is on record as 18.6%.
With `O=C(C1CC1)N1CCN(c2ccc([N+](=O)[O-])cc2-n2cccc2)CC1`, the “hERG current change (%, negative = inhibition) at 10uM” value is reported as -31%.
As for `COc1ccc(OC)c(CCNC(=O)Cn2nc(C)c3c(C)n(-c4ccc(C)cc4)nc3c2=O)c1`, the “hERG current change (%, negative = inhibition) at 10uM” value is on record as -59%.
For the compound `CCOCCn1c(CN2CCN(c3ccccc3)CC2)nc2c1c(=O)n(C)c(=O)n2C`, the “hERG current change (%, negative = inhibition) at 10uM” value was -22.1%.
For `COc1cc(OC)c(C2=NOC(C(=O)Nc3ccc4c(c3)OCO4)C2)cc1Cl` (stereo not shown), the “hERG current change (%, negative = inhibition) at 10uM” value is 10.7%.
Consider `Cc1ccc(Cn2c(C(CO)Nc3nc(-c4ccc(Cl)c([N+](=O)[O-])c4)cs3)nc3ccccc32)cc1` (stereo not shown), for which the “hERG current change (%, negative = inhibition) at 10uM” value is 7.56%.
As for `O=C(CSc1nc2nn(-c3ccccc3)c(=O)c-2c2n1CCCCC2)NCCCc1ccccc1`, the “hERG current change (%, negative = inhibition) at 10uM” value is recorded as -63.1%.
For the compound `CCn1cc(/C=C(\NC(=O)c2ccccc2OC)C(=O)NCCCn2ccnc2)c2ccccc21`, the “hERG current change (%, negative = inhibition) at 10uM” value is -19.2%.

Values taken from article PMC4336329 (PLoS ONE, 2015).
